A selection: hits, their analogues and other compounds. The true share with any hit is near 2.4%.
ClpP mod: qHTS Assay for Activators of ClpP; ATP-dependent Clp protease proteolytic subunit (Bacillus subtilis (strain 168)), P80244; purified B. subtilis ClpP, FRET peptide cleavage, 20 min; Potency, µM (highest dose often 57.5 µM); 340,000 tested, 1.9% active; AID 651965, 2013; active = well fitted falling curve with a large enough effect; inconclusive = small, poorly fitted or top-dose-only effect; inactive = no such curve, though single readings can be large or run the other way; note: the source files actives as falling curves though it sought activators and does not explain the sign; nearly all actives have a fitted effect of over 65% in size
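FRET quenching reversal measured ClpP activation: 10 microg/mL B. subtilis ClpP at pH 8 with the FRET-FV decapeptide, read at 430 nm after 320 nm excitation. The 20-min minus 0-min signal was scaled between DMSO/no-enzyme wells and ADEP (5.8 microM final).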
TSG101-PTAP inh: blocks PTAP/TSG101 interaction to inhibit HIV-1 budding; Q99816; Fluorescence polarization, FITC-PTAP peptide / Tsg101 binding; Potency, µM (titrated, usually from 115 µM), hits mostly inhibitors; 340,000 tested, under 10 active; AID 493005; active = well fitted inhibition curve with a large enough effect in the main read-out, with a control signal flat, not every such curve was filed as active; inconclusive = small, poorly fitted or top-dose-only effect, or effect the other way, or a change in a side signal; inactive = no such curve, though single readings can be large or run the other way
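Fluorescence anisotropy tracks displacement of a FITC-tagged PTAP peptide (50 nM) from the Tsg101 binding domain (10 uM), following a 20 min room-temperature incubation at pH 7.5.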
Rango dissoc inh: prevents RanGTP from dissociating the Rango-importin beta complex; Potency, µM (doses to about 46.1 µM); Biochemical FRET Rango-importin beta, RanGTP-induced dissociation; AID 540253; O95149+P62826; 340,000 tested, 0.071% active; calls by dose curve; note: nearly all actives have a fitted effect of over 45% in size
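Two FRET readings bracket the reaction: one 5 min after compound meets Rango–importin beta, another 45 min after RanGTP-RCC1 (0.6 uM Ran, 0.2 uM RCC1, 2 mM GTP) is added. Only the second defines inhibition.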
12-LOX inh: ALOX12 (human) lipoxygenase inhibition; P18054; purified 12hLO, xylenol orange hydroperoxide absorbance; Potency, µM (series often up to 108 µM), most hits filed as inhibitors; 580,000 tested, 1.1% active
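Purified human 12hLO (150 nM final) in 25 mM Hepes, 0.01% Triton X-100, pH 7.0 was preincubated 15 min at room temperature with compound. Then 40 uM arachidonic acid was added, 30 min. Hydroperoxide was read by Fe-XO absorbance ratio 573/405 nm.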
Rango complex inh: Rango-importin beta binding inhibition. Potency, µM (series often up to 92.2 µM). 340,000 tested, 0.031% active. AID 540263. Q14974. Rango CFP/YFP FRET sensor + importin beta, 45 min; calls by dose curve; note: nearly all actives have a fitted effect of over 15% in size
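Inhibition scored from the CFP 486 nm/YFP 530 nm FRET ratio 45 min after adding 0.125 microM importin beta to 50 nM Rango biosensor preincubated 5 min with compound (room temperature, PBS with DTT, Tween-20, BSA). No-importin wells as positive control.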
TDP1 block: blocks human tyrosyl-DNA phosphodiesterase 1 | 350,000 tested, 0.28% active | Potency, µM (top dose mostly 130 µM), actives largely listed as inhibitors | recombinant TDP1, AlphaScreen DNA substrate cleavage; note: nearly all actives have a fitted effect of over 40% in size
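Enzyme-compound mixtures sat 15 min at room temperature, followed by a 5 min reaction with 15 nM final substrate and 10 min with AlphaScreen beads. Recombinant human Tdp1 was used at 1 nM final.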
Hits are given with their value; - = inactive; ? = inconclusive; . = not tested or not shown; [ ] = remark or other dose. Unless noted, calls come from the whole dose curve; as a rule, active = well fitted curve in the direction sought with a large enough effect; inconclusive = small, poorly fitted or top-dose-only effect, or another doubt; inactive = no such curve, though single readings can be large; an effect the other way counts as inactive or inconclusive.

SMILES | ClpP mod | TSG101-PTAP inh | Rango dissoc inh | 12-LOX inh | Rango complex inh | TDP1 block
CCc1nc2cc(C(=O)N[C@H]3CCCCNC3=O)cc(NC(=O)c3ccccc3OC)c2n1C | . | . | . | - | . | .
CC(C)CC(NC(=O)c1ccc(Cl)cc1)C(=O)OCc1cc([N+](=O)[O-])cc2c1OCOC2 (stereo unspecified) | 22µM | - | - | ? | - | -
Nc1cc(C(=O)O)ccc1Sc1ccccc1C(=O)O | - | - | - | ? | ? | 45µM
Cc1c(NC(=S)NC(=O)c2ccc(-c3ccc(Cl)cc3)o2)cccc1C(=O)O | . | - | - | 28µM | - | -
Cc1c(N2C(=O)c3cccc4cccc(c34)C2=O)c(=O)n(-c2ccccc2)n1C | - | - | - | - | - | -
CN1/C(=C/C(=S)NC(=O)C2(C)CC2(Cl)Cl)C(C)(C)c2ccccc21 (stereo unspecified) | . | - | 0.52µM[inhibitor] | 22µM | ? | -
O=[N+]([O-])c1ccccc1-c1ccc(/C=N/O)o1 | . | . | . | - | . | .
Cc1ccc(-c2ccc(CCC(=O)O)n2Cc2ccco2)cc1 | 32µM | - | - | ? | - | -
O=C(c1ccc(F)cc1)N1CCn2c(nnc2C2CC2)C1 | . | . | . | - | . | .
CC(=O)Nc1scc(-c2ccc(CC(C)C)cc2)c1C#N | . | . | . | - | . | .
Cc1ccccc1NC(=O)c1sc2c(c1C)C(c1cccs1)CC(=O)N2 (stereo unspecified) | . | . | . | 25µM | . | .
O=C(C1CCC1)N1CCCC(CN2CCOCC2)CC1 (stereo unspecified) | . | . | . | - | . | .
Cc1c(CCC(C)C)c(=O)n2c([nH]c3ccccc32)c1C#N | 3.16µM | - | - | . | - | -
CCNC(=O)N1c2ccc(OCC)cc2C(C)=CC1(C)C | - | - | 2.1µM | - | ? | -
COC(=O)c1ccc(C)c(NC(=O)CN2c3ccc(C(C)C)cc3-c3ccccc3S2(=O)=O)c1 | . | . | . | - | . | .
Clc1cc(Cl)cc(CNCCN2CCCC2)c1 | . | . | . | - | . | .
COc1ccc(CC(=O)Nc2nnc(-c3cccc([N+](=O)[O-])c3)s2)cc1 | - | - | - | - | - | -
CS(=O)(=O)N1CC(C(=O)NCCc2ccncc2)C2(CCOCC2)C1 (stereo unspecified) | . | . | . | - | . | .
Cc1ccn2c(Nc3ccc4c(c3)OCCO4)c(-c3ccc(Cl)s3)nc2c1 | 25µM | . | . | ? | . | -
COc1ccc(C2CC(=O)c3c(O)cc(O)cc3O2)cc1O (stereo unspecified) | - | - | - | - | - | -
CC(CCc1ccc(O)cc1)NCCC(c1ccccc1)c1ccccc1 (stereo unspecified) | . | - | - | - | - | -
O=C(Nc1ccccc1)N1CCC(c2nn(-c3ccc(Cl)cc3)c(=O)[nH]2)CC1 | . | . | . | 32µM | . | .
Cn1cccc1CN1C[C@@H](COc2ccncc2)[C@H](c2ccccn2)C1 | . | . | . | - | . | .
CC(C)=CCc1c(O)ccc2c1OC(c1ccc(O)c(O)c1)CC2=O (stereo unspecified) | - | - | ? | 28µM | ? | -
O=C(COC(=O)/C=C/c1ccco1)Nc1ncc(C(F)(F)F)cc1Cl | - | - | - | ? | - | 13µM
SMILES | ClpP mod | TSG101-PTAP inh | Rango dissoc inh | 12-LOX inh | Rango complex inh | TDP1 block
Cc1ccc(-c2ccc(CN3C(C)C(=O)N(Cc4cn(Cc5ccco5)nn4)CCS3(=O)=O)cc2)cc1 (stereo unspecified) | - | . | . | 11µM | . | .
COc1ccccc1N(C(=O)CCl)c1cn(C(C)=O)c2ccccc12 | - | - | - | - | - | -
O=S(=O)(c1ccc2c(c1)OCCO2)c1nc(-c2ccco2)oc1N1CCN(c2ccccc2)CC1 | . | . | . | - | . | .
O=C(CN(C1CCCCC1)S(=O)(=O)c1ccccc1)N1CCOCC1 | . | . | . | - | . | .
CN(C)C(CNC(=O)c1cc(-c2ccco2)nc2ccccc12)c1ccccc1 (stereo unspecified) | . | - | - | 10µM | - | -
CCN(CC)Cc1oc(CO)cc(=O)c1O | . | - | - | 32µM | - | 50µM
Cc1ccc(CC(=O)CCc2ccccc2)cc1 | - | - | - | - | - | 79µM
O=C(N/N=C/c1ccccc1)c1[nH]c2ccc(Br)cc2c1-c1ccccc1 | 22.4µM | - | - | - | - | -
CCC(=O)N1CCC(Cn2c(C)cnc2C2CC2)CC1 | . | . | . | - | . | .
Cc1cc(O)cc(O)c1C(=O)Cc1cscn1 | 28µM | - | - | - | - | -
Cc1csc2c(NCCC3CN(c4cnn(C)c(=O)c4)CCO3)ncnc12 (stereo unspecified) | . | . | . | - | . | .
COc1ccc(N2CCN(c3ccc(NC(=O)C4CCCCC4)cc3C#N)CC2)cc1 | 28µM | - | - | - | - | -
CN(C)C(CNC(=O)CC1C=CCC1)c1ccsc1 (stereo unspecified) | . | . | . | - | . | .
Cc1ccccc1N1CCN(C2CCCN(C/C=C/c3ccc(F)cc3)C2)CC1 (stereo unspecified) | . | . | . | - | . | .
Nc1c2c(nc3ccccc13)N(C1CCCCC1)CC2 | 14µM | - | - | ? | - | -
COc1cc(/C=C2\CC/C(=C\c3cc(OC)c(O)c(OC)c3)C2=O)cc(OC)c1O | - | - | ? | 20µM | ? | -
CCc1ccc(NC(=O)CS(=O)CC(=O)Nc2ccc(N3CCOCC3)cc2)cc1 (stereo unspecified) | . | - | - | - | - | 50µM
CC(C)C[C@H]1CNC(=S)N1C[C@H]1CCCN1C[C@H](Cc1ccc(O)cc1)N1C[C@H](Cc2ccc(O)cc2)N(CCc2ccccc2)C1=S | - | . | . | 45µM | . | .
c1cncc(C2=NOC3(CCCN(Cc4cccc5ccccc45)C3)C2)c1 (stereo unspecified) | . | . | . | -[6.33 µM] | . | .
Cc1cccc(N2CCN(C(=O)NC3CCCCC3)CC2)c1C | - | - | - | - | - | .
CCn1cc(CN2C[C@@H](CO)[C@H](NC(=O)COC)C2)cn1 | . | . | . | - | . | .
O=C(/C=C/Nc1ccc(S(=O)(=O)Nc2cnc3ccccc3n2)cc1)c1ccccc1 | . | - | 8.2µM | - | ? | -
CCCOc1ccc(C[N+](C)(C)C)cc1C[N+](C)(C)C | . | . | . | 63µM | . | .

From PubChem BioAssay
